For eight compounds, Potency, outcome and PLD induction results are on record in PubChem BioAssay (Tox21).

A short description of experiment [1]: A CellTox Green Cytotoxicity Assay to monitor cytotoxicity in HEK293 cells - 32 hour (AID 1224881). Also: nearly all actives have a fitted effect of over 40% in size. Also: potency is read from the fitted curve at half-maximal effect. The method, boiled down:
(§1)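 HEK293 cells, 600/well, were preincubated 5 hours and then exposed to compounds at 37 C for up to 40 hours. A cell-impermeant cyanine dye staining dead-cell DNA was read by fluorescence at 0, 8, 16, 24, 32 and 40 h time points.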

Experiment [2] is described as follows: A CellTox Green Cytotoxicity Assay to monitor cytotoxicity in HepG2 cells - 0 hour (AID 1224882). Also: nearly all actives have a fitted effect of over 35% in size. Also: potency is read from the fitted curve at half-maximal effect. The method, boiled down:
(§2)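 HepG2 cells, 600/well, preincubated 5 h with CellTox Green dye, then exposed to Tox21 compounds in DMSO at 37 C for up to 40 h. Dead-cell DNA fluorescence read at the indicated time point.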

Experiment [3] in a line: A CellTox Green Cytotoxicity Assay to monitor cytotoxicity in HEK293 cells - 8 hour (AID 1224884). Also: nearly all actives have a fitted effect of over 35% in size. Also: potency is read from the fitted curve at half-maximal effect. The procedure, abridged: as §1
A short description of experiment [4]: qHTS RealTime-Glo MT Cell Viability Assay in HepG2 cells - 16 hour (AID 1224885). Also: nearly all actives have a fitted effect of over 50% in size. The procedure, abridged: (§3)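 HepG2 cells were seeded at 600 cells/well together with NanoLuc luciferase and a cell-permeant prosubstrate, preincubated 5 h at 37 C/5% CO2, then pin-dosed with compounds in DMSO. Nonlytic luminescence from viable cells was read at each time point.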

Experiment [5] in a line: qHTS RealTime-Glo MT Cell Viability Assay in HEK293 cells - 24 hour (AID 1224886). Also: nearly all actives have a fitted effect of over 50% in size. Also: potency is read from the fitted curve at half-maximal effect. The procedure, abridged: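 HEK293 cells were seeded at 600 cells/well together with NanoLuc luciferase and cell-permeant prosubstrate, preincubated 5 h at 37 C/5% CO2, then given compound in DMSO by pintool. Luminescence from viable-cell prosubstrate reduction was read repeatedly over 40 h.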
(In qHTS, concentration-response curves come from the screen itself.)

Experiment [6] can be described thus: qHTS RealTime-Glo MT Cell Viability Assay in HEK293 cells - 8 hour (AID 1224887). Also: nearly all actives have a fitted effect of over 50% in size. Also: potency is read from the fitted curve at half-maximal effect. The method, boiled down:
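600 cells/well were plated with the nonlytic NanoLuc/prosubstrate reagent, pre-incubated 5 h, then given 23 nL of compound in DMSO. Incubation at 37 C for 40 h, with luminescence from viable-cell-reduced substrate read repeatedly from 0 h.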

Experiment [7] in a line: A CellTox Green Cytotoxicity Assay to monitor cytotoxicity in HEK293 cells - 16 hour (AID 1224888). Also: nearly all actives have a fitted effect of over 35% in size. The procedure, abridged: as §1
Experiment [8] in a line: qHTS RealTime-Glo MT Cell Viability Assay in HepG2 cells - 0 hour (AID 1224889). Also: nearly all actives have a fitted effect of over 50% in size. The method, boiled down:
as §3

The nature of experiment [9]: A CellTox Green Cytotoxicity Assay to monitor cytotoxicity in HepG2 cells - 8 hour (AID 1224890). Also: nearly all actives have a fitted effect of over 45% in size. Also: potency is read from the fitted curve at half-maximal effect. The method, boiled down:
as §2

Experiment [10] in a line: qHTS assay to identify small molecule antagonists of the estrogen receptor alpha (ER-alpha) signaling pathway using the BG1 cell line in the presence of 0.1 nM 17-beta-estradiol - cell viability counter screen (AID 1259241). Also: nearly all actives have a fitted effect of over 40% in size. The procedure, abridged: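 Following 5 days in phenol red-free medium with charcoal-stripped serum, VM7Luc4E2 cells received test compounds alongside 0.1 nM 17beta-estradiol (final) at 37C for 22 hr. Live cells were then quantified via protease-substrate fluorescence.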

Experiment [11] can be described thus: qHTS assay to identify small molecule antagonists of the androgen receptor (AR) signaling pathway using the MDA cell line in the presence of 0.5 nM R1881 - cell viability counter screen (AID 1259242). Also: nearly all actives have a fitted effect of over 45% in size. The procedure, abridged:
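MDA-kb2 cells (MMTV-luciferase, AR/GR responsive) were treated with compounds plus 0.5 nM R1881 (final) for 16 hr at 37C, 0% CO2. Viability was then read in the same wells as live-cell protease fluorescence (CellTiter-Fluor, 30 min).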

The nature of experiment [12]: qHTS assay to identify small molecule phospholipidosis (PLD) inducers (AID 1259344; active = well fitted curve in the direction sought with a large enough effect; an effect the other way counts as inactive or inconclusive). The procedure, abridged:
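Fluorescent phospholipid staining (LipidTOX Red) measured by automated microscopy in fixed HepG2 cells after 24 h treatment; nuclei counterstained with Hoechst 33342; amiodarone as reference inducer.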

Experiment [13] can be described thus: qHTS assay to identify small molecule HDAC inhibitors (AID 1259364). Also: top concentration of the series differs between compounds; nearly all actives have a fitted effect of over 45% in size. The procedure, abridged:
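Wild-type HCT-116 cells, plated overnight at 37 C, exposed to compounds 2 hr at 37 C; luminogenic HDAC-Glo substrate then added 30 min at room temperature. Luminescence reports relative endogenous class I/II HDAC activity.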

A short description of experiment [14]: qHTS assay to identify small molecule HDAC inhibitors - cell viability counter screen (AID 1259365). Also: nearly all actives have a fitted effect of over 50% in size. Also: potency is read from the fitted curve at half-maximal effect. The procedure, abridged:
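HCT-116 wild-type, overnight attachment; 2hr drug exposure, 37C; CellTiter-Glo luminescent ATP readout after 30min RT.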

Experiment [15] is described as follows: qHTS assay to identify small molecule agonists of the sonic hedgehog signaling (Shh) pathway - cell viability counter screen (AID 1259366). Also: nearly all actives have a fitted effect of over 50% in size. Also: potency is read from the fitted curve at half-maximal effect. The method, boiled down: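 Compounds in DMSO were pin-transferred onto 3T3 Gli1-Luc cells that had settled 4hr; plates then stood 24hr at 37C and 5% CO2. One hour before the end, CellTiter-Fluor was added and fluorescence recorded.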

Experiment [16] can be described thus: qHTS assay to identify small molecule antagonists of the sonic hedgehog signaling (Shh) pathway - cell viability counter screen (AID 1259367). Also: nearly all actives have a fitted effect of over 55% in size. Also: potency is read from the fitted curve at half-maximal effect. The procedure, abridged: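 Using CellTiter-Fluor, viability of Gli1-Luc reporter 3T3 cells is read by fluorescence in the wells used for the Shh luciferase assay. Treatment lasts 23 hr with conditioned medium, then reagent 1 hr at 37C.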

Experiment [17] in a line: qHTS assay to identify small molecule agonists of the sonic hedgehog signaling (Shh) pathway (AID 1259368; calls by dose curve;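 also: NIH/3T3-derived 3T3Gli1-Luc cells carrying a stable Gli1-driven firefly luciferase reporter; series mostly up to about 92 µM; nearly all actives have a fitted effect of over 15% in size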). The method, boiled down: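 NIH/3T3-derived 3T3Gli1-Luc cells with stably integrated Gli1-driven firefly luciferase, 2,000 cells/well, compounds added after 4 hr. Incubated 24 hr at 37C, 5% CO2; luminescence read after 30 min with luciferase reagent at room temperature.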

The nature of experiment [18]: qHTS assay to identify small molecule antagonists of the sonic hedgehog signaling (Shh) pathway (AID 1259369; calls by dose curve; also: nearly all actives have a fitted effect of over 45% in size; also: potency is read from the fitted curve at half-maximal effect). The method, boiled down: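 NIH/3T3-derived Gli1-Luc reporter cells plated 4 h, dosed with compound, then stimulated with conditioned medium for 24 h at 37 C. Firefly luciferase luminescence read after 30 min with detection reagent at room temperature.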
A short description of experiment [19]: A CellTox Green Cytotoxicity Assay to monitor cytotoxicity in HepG2 cells - 32 hour (AID 1224883). Also: nearly all actives have a fitted effect of over 50% in size. Also: potency is read from the fitted curve at half-maximal effect. The method, boiled down:
as §2

Experiment [20] concerns the target Androgen receptor (Homo sapiens) (UniProt P10275). Kind of experiment: qHTS assay to identify small molecule antagonists of the androgen receptor (AR) signaling pathway using the MDA cell line in the presence of 0.5 nM R1881 (AID 1259243). Also: nearly all actives have a fitted effect of over 50% in size. The method, boiled down: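 MDA-kb2 cells (MMTV-luciferase, responsive to AR and GR) at 3,000/well, rested 5 h at 37C, 0% CO2, then given compounds plus 0.5 nM R1881 (final) for 16 hr. Luciferase read with ONE-Glo after 30 min at room temperature.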

“And” between values parts separate entries of the source, which are not always exact repeats. Equal entries are not always repeated. Results filed as inconclusive are left out. More than one record can exist for a structure, and the calls need not agree. The source made the active and inactive calls. Unless noted, calls follow the shape of the dose curve; as a rule, active = well fitted curve in the direction sought with a large enough effect in the repeat runs; inconclusive = weak or mixed curves; inactive = no such curve, though single readings can be large; an effect the other way counts as inactive or inconclusive.
% is scaled to controls: 0 for no effect and ±100 for the full control effect.

Sequence of Androgen receptor (Homo sapiens) (P10275 whole entry, looked up): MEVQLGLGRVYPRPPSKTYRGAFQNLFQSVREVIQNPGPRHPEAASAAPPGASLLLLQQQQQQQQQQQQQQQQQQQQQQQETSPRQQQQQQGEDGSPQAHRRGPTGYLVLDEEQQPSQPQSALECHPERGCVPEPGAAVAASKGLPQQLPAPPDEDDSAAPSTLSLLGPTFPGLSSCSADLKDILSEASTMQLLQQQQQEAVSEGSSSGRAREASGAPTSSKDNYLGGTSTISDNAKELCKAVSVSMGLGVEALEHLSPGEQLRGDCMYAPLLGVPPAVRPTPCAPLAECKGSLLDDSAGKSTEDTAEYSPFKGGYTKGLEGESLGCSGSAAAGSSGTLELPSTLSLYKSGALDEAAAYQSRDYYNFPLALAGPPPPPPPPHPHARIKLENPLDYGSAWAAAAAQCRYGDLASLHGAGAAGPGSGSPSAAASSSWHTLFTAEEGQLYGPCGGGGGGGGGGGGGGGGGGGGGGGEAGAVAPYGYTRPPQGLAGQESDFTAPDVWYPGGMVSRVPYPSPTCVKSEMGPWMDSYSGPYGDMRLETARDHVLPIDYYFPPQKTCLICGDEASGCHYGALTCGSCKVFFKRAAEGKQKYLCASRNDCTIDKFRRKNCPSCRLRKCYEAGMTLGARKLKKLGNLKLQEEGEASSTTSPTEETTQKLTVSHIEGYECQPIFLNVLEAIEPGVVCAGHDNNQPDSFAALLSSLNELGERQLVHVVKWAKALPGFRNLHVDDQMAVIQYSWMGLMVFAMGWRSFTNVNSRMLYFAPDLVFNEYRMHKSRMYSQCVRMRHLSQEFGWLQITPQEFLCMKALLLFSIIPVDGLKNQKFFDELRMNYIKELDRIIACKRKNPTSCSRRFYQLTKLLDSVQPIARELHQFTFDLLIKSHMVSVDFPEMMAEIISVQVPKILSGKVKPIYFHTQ

As for `Oc1ccccc1-c1ccccc1`, the Potency result in experiment [1], in [2], in [3], in experiment [4], in experiment [5] and in [6] was “inactive” each time. For the same compound, the Potency result in experiment [7], in [8], in [9], in experiment [10], in [11] and in experiment [13] was “inactive” throughout. The Potency result in experiment [14], in [15] and in [16] was “inactive” each time. The compound was called inactive in [12] and in [17]. Further, in [18], the Potency result was “inactive and 62.6 µM (active)”.
Consider `O=[N+]([O-])c1ccccc1O`, for which the Potency result in experiment [1], in experiment [2], in [19], in experiment [3], in experiment [4] and in experiment [5] was “inactive” in each case. The Potency result in experiment [6], in experiment [7], in experiment [8], in experiment [9], in experiment [10] and in experiment [11] was “inactive” in each case. Moreover, the Potency entry in experiment [13], in experiment [14], in [15], in [16] and in [18] was “inactive” each time. Further, the compound was classed as inactive in experiment [17].
For the compound `CCC[N+]1(C)CCCCC1`, the Potency entry in [1], in experiment [2], in [19], in experiment [3], in experiment [4] and in [5] was “inactive” in each case. Moreover, the Potency result in [6], in experiment [7], in experiment [8], in [9], in experiment [10] and in experiment [11] was “inactive” throughout. For the same compound, the Potency result in [13], in [14], in [15], in experiment [16] and in [18] was “inactive” each time. The outcome in experiment [17] was inactive.
As to `C[N+](C)(C)Cc1ccccc1`, the Potency result in [1], in experiment [2], in experiment [19], in experiment [3], in experiment [4] and in [5] was “inactive” in each case. Besides, the Potency entry in experiment [6], in experiment [7], in experiment [8], in experiment [9], in [10] and in experiment [11] was “inactive” in each case. Also, the Potency entry in [13], in experiment [14], in experiment [15], in [16] and in experiment [18] was “inactive” throughout. In addition, the compound was called inactive in experiment [17].
For the compound `Cc1cc(Cl)ccc1N`, the Potency result in experiment [1] is “inactive and 38.9 µM (active)”; in experiment [2] it was “inactive and 38.9 µM (active)”; in [19], “inactive and 38.9 µM (active)”; in experiment [3] it was “inactive and 34.7 µM (active)”; in [9] it was “inactive and 43.6 µM (active)”. Besides, the Potency entry in experiment [4], in experiment [5], in experiment [6], in experiment [8], in experiment [10] and in [11] was “inactive” each time. Moreover, the Potency result in experiment [13], in experiment [14], in experiment [15], in experiment [16] and in [18] was “inactive” each time. Moreover, the call in [17] was inactive.
For `CCCCCCCCCCCC(=O)O`, the Potency entry in experiment [1], in [2], in experiment [19], in [3], in experiment [4] and in [5] was “inactive” throughout. Besides, the Potency entry in [6], in experiment [7], in [8], in experiment [9], in experiment [10] and in experiment [11] was “inactive” in each case. Also, the Potency result in experiment [13], in experiment [14], in experiment [15], in experiment [16] and in [18] was “inactive” in each case. Also, the call in [17] was inactive.
For `CCCC[n+]1ccc(C)cc1`, the Potency entry in experiment [1] is “inactive and 21.8 µM (active)”; in experiment [19], “inactive and 48.7 µM (active)”; in experiment [3] it was “inactive and 21.8 µM (active)”; in [5] it was 43.4 µM (active) and inactive; in experiment [6] it was 30.7 µM (active) and inactive; in experiment [14], “inactive and 60.8 µM (active)”. Also, the Potency entry in experiment [15] is “inactive and 60.8 µM (active)”; in experiment [16] it was “inactive and 60.8 µM (active)”; in [18], “inactive and 24.2 µM (active) and 13.7 µM (active)”. The Potency result in [2], in [4], in experiment [8], in [9], in experiment [10] and in [11] was “inactive” throughout. In addition, the Potency result in experiment [13] was “inactive”. For the same compound, the call in experiment [17] was inactive.
For `CCC(=O)C(CC(C)N(C)C)(c1ccccc1)c1ccccc1` (stereo unspecified), the Potency result in experiment [1], in experiment [2], in [3], in experiment [4], in [6] and in experiment [7] was “inactive” each time. Also, the Potency result in experiment [8], in experiment [9], in experiment [10], in experiment [11], in experiment [20] and in [13] was “inactive” each time. The Potency in experiment [19] was 43.8 µM (active) and 48.6 µM (active) and inactive; in experiment [16], 27.4 µM (active); in experiment [18], 24.4 µM (active) and inactive. Also, the PLD induction in [12] is 2.52% [at 3.15 µM] (inactive). Further, the compound was classed as inactive in experiment [17].
